The text below walks through data of paper PMC7862700, “An all-to-all approach to the identification of sequence-specific readers for epigenetic DNA modifications on cytosine”.

What all share (test): DAPPL (digital affinity profiling via proximity ligation, sequencing); 10 mM Tris-HCl pH 7.5, 50 mM NaCl, 1 mM DTT, 4% glycerol, room temperature, 30 min; GST-TFs on glutathione beads, 16-mer random dsDNA library, 0.1% formaldehyde crosslink after washing; high values mean tight binding
Conditions in all cases: protein: recombinant; tags: N-terminal GST; dsDNA, one strand shown

One test addresses T1, ERF (Homo sapiens, UniProt P50548 1-548).
T1 sequence: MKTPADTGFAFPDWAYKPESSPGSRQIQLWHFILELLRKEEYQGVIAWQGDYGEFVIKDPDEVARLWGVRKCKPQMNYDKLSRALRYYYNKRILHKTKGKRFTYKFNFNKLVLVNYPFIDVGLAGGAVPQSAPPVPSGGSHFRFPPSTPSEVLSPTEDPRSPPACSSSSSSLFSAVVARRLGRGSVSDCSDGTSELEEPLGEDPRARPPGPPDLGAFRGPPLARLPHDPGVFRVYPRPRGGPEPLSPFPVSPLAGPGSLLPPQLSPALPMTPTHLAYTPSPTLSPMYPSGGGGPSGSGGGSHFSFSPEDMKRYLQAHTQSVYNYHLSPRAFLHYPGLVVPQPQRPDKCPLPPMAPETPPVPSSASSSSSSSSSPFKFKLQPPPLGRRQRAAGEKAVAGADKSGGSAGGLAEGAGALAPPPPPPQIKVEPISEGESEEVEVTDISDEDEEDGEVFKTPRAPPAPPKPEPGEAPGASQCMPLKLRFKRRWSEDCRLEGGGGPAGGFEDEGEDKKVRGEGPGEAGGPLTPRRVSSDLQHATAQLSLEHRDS
A digest of the protocol:
(§1)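 Pools were built from human transcription factors expressed in yeast as GST fusions, captured on glutathione beads and DNA-barcoded, along with a tag-only sample. Incubation with 200 nmole of a 16-mer random double-stranded DNA library lasted 30 min at room temperature in Tris/NaCl/DTT/glycerol buffer, and was followed by washing, 0.1% formaldehyde crosslinking, proximity ligation, PCR amplification and Illumina NextSeq500 sequencing. Binding signal is the quotient of each hexamer's read frequency for a factor and its frequency for the tag-only sample.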

In a further test the target is T2, ETV3L (Homo sapiens, UniProt Q6ZN32 1-361).
T2 sequence: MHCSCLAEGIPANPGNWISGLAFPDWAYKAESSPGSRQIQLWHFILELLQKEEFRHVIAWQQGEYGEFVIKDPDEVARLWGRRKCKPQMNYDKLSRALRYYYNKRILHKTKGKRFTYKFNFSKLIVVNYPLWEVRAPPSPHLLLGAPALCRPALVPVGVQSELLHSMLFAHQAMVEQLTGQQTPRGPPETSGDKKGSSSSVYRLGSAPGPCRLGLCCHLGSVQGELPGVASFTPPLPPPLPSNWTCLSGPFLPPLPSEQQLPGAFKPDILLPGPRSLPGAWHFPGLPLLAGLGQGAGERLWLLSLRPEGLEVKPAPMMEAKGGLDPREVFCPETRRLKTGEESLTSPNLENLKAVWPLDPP
A digest of the protocol:
as §1

Another test addresses T3, ETS2 (Homo sapiens, UniProt P15036 1-469).
T3 sequence: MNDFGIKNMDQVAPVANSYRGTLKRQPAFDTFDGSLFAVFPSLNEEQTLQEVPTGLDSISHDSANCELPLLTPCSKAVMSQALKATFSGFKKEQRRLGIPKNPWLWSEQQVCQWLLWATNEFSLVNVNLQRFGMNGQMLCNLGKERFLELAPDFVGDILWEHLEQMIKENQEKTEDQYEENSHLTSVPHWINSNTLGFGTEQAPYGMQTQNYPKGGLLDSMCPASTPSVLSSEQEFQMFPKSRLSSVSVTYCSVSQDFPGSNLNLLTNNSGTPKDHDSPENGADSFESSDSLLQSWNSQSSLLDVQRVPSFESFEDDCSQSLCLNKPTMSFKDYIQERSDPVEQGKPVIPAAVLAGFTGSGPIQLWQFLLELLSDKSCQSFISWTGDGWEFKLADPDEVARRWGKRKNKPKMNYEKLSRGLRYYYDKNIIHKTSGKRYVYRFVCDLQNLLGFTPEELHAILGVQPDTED
A digest of the protocol: as §1

A further test concerns the target T4, SPDEF (Homo sapiens, UniProt O95238 1-335).
T4 sequence: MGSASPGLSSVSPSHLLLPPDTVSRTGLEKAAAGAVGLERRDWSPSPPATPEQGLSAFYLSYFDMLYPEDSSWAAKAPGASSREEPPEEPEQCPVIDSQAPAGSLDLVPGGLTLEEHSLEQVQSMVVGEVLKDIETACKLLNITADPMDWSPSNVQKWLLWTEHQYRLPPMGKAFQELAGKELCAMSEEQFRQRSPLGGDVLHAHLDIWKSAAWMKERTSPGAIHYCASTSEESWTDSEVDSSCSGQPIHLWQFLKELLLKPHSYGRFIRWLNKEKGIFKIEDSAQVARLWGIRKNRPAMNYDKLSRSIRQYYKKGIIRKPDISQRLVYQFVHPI
A digest of the protocol: as §1

A further test has as its target T5, ETV7 (Homo sapiens, UniProt Q9Y603 1-341).
T5 sequence: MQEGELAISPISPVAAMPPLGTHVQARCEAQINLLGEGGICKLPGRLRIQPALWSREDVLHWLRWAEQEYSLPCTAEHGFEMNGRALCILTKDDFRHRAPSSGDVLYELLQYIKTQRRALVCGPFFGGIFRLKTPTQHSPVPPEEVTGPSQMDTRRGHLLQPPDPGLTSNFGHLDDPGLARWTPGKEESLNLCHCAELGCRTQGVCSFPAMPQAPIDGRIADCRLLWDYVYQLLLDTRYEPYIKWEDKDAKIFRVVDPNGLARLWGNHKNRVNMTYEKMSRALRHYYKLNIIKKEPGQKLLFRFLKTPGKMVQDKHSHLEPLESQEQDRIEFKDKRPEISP
Summed up:
as §1

For a further test, the target named is T6, ELF5 (Homo sapiens, UniProt Q9UKW6-2 1-255).
T6 sequence: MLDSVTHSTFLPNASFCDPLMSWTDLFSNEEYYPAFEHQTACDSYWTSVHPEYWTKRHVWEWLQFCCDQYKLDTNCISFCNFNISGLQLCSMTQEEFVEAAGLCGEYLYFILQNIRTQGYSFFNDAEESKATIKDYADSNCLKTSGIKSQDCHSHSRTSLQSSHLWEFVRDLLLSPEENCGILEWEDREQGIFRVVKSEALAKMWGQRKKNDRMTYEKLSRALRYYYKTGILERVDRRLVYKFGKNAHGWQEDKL
Summed up:
as §1

The target of a further test is T7, ETV3 (Homo sapiens, UniProt P41162-2 1-143).
T7 sequence: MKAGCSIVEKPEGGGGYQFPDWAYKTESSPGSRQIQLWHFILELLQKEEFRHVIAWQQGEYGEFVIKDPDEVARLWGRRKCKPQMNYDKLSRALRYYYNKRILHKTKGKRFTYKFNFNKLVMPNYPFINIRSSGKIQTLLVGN
Summed up: as §1

A further test has as its target ETV6 (Homo sapiens, UniProt P41212 1-452). Summed up: as §1

Chain of ETV6 (P41212 whole entry): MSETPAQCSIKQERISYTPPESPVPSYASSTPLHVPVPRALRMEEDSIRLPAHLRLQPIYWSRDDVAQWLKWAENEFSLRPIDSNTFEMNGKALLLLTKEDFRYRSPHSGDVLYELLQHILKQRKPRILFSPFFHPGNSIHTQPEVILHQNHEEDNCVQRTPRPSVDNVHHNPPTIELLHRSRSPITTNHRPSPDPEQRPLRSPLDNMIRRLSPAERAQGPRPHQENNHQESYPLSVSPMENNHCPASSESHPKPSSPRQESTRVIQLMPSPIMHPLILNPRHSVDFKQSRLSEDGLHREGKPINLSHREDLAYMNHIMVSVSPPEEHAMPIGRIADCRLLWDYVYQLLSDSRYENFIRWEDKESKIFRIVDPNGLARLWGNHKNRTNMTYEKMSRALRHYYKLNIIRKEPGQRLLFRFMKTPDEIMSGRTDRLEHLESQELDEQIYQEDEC

For TGACAC, the binding signal is 1.3 fold enrichment (6-mer frequency, TF over GST control) with ERF; 1.22 fold enrichment (6-mer frequency, TF over GST control) with ETV3L; 1.24 fold enrichment (6-mer frequency, TF over GST control) with ETS2; 1.11 fold enrichment (6-mer frequency, TF over GST control) with SPDEF; 1.28 fold enrichment (6-mer frequency, TF over GST control) in the test with ETV7; 1.19 fold enrichment (6-mer frequency, TF over GST control) in the test with ELF5. Further, the binding signal in the test with ETV3 was 1.21 fold enrichment (6-mer frequency, TF over GST control); with ETV6, 1.19 fold enrichment (6-mer frequency, TF over GST control).
Consider CACACA, for which the binding signal in the test with ERF is 1.16 fold enrichment (6-mer frequency, TF over GST control); in the test with ETV3L, 1.22 fold enrichment (6-mer frequency, TF over GST control); with ETS2, 1.14 fold enrichment (6-mer frequency, TF over GST control); with SPDEF, 1.07 fold enrichment (6-mer frequency, TF over GST control); with ETV7, 1.1 fold enrichment (6-mer frequency, TF over GST control); with ELF5, 1.06 fold enrichment (6-mer frequency, TF over GST control). Further, the binding signal is 1.1 fold enrichment (6-mer frequency, TF over GST control) with ETV3 and 1.18 fold enrichment (6-mer frequency, TF over GST control) in the test with ETV6.
With GCTACG, the binding signal with ERF is 1.29 fold enrichment (6-mer frequency, TF over GST control); in the test with ETV3L it was 1.16 fold enrichment (6-mer frequency, TF over GST control); with ETS2, 1.11 fold enrichment (6-mer frequency, TF over GST control); in the test with SPDEF, 1.04 fold enrichment (6-mer frequency, TF over GST control); with ETV7 it was 1.23 fold enrichment (6-mer frequency, TF over GST control); in the test with ELF5, 1.1 fold enrichment (6-mer frequency, TF over GST control). In addition, the binding signal was 1.05 fold enrichment (6-mer frequency, TF over GST control) in the test with ETV3 and 1.23 fold enrichment (6-mer frequency, TF over GST control) in the test with ETV6.
As to ACGGCC, the binding signal with ERF is 1.02 fold enrichment (6-mer frequency, TF over GST control); with ETV3L, 1.13 fold enrichment (6-mer frequency, TF over GST control); with ETS2, 1.1 fold enrichment (6-mer frequency, TF over GST control); in the test with SPDEF, 1.17 fold enrichment (6-mer frequency, TF over GST control); with ETV7 it was 1.13 fold enrichment (6-mer frequency, TF over GST control); with ELF5, 1.02 fold enrichment (6-mer frequency, TF over GST control). The binding signal is 1.13 fold enrichment (6-mer frequency, TF over GST control) with ETV3 and 1.08 fold enrichment (6-mer frequency, TF over GST control) in the test with ETV6.
As to CCGCCG, the binding signal in the test with ERF was 1.18 fold enrichment (6-mer frequency, TF over GST control); with ETV3L it was 1.2 fold enrichment (6-mer frequency, TF over GST control); with ETS2, 1.22 fold enrichment (6-mer frequency, TF over GST control); with SPDEF, 1.34 fold enrichment (6-mer frequency, TF over GST control); in the test with ETV7, 1.2 fold enrichment (6-mer frequency, TF over GST control); in the test with ELF5, 1.31 fold enrichment (6-mer frequency, TF over GST control). Besides, the binding signal was 1.31 fold enrichment (6-mer frequency, TF over GST control) with ETV3 and 1.23 fold enrichment (6-mer frequency, TF over GST control) with ETV6.
As to GTTTTA, the binding signal with ERF is 1.2 fold enrichment (6-mer frequency, TF over GST control); with ETV3L it was 1.02 fold enrichment (6-mer frequency, TF over GST control); with ETS2, 1.1 fold enrichment (6-mer frequency, TF over GST control); with SPDEF it was 1.04 fold enrichment (6-mer frequency, TF over GST control); in the test with ETV7, 1.23 fold enrichment (6-mer frequency, TF over GST control); with ELF5, 1.09 fold enrichment (6-mer frequency, TF over GST control). Moreover, the binding signal was 1.21 fold enrichment (6-mer frequency, TF over GST control) in the test with ETV3 and 1.13 fold enrichment (6-mer frequency, TF over GST control) in the test with ETV6.
On to AAGCGC, for which the binding signal in the test with ERF was 1.1 fold enrichment (6-mer frequency, TF over GST control); with ETV3L, 1.13 fold enrichment (6-mer frequency, TF over GST control); with ETS2 it was 1.22 fold enrichment (6-mer frequency, TF over GST control); with SPDEF, 1.03 fold enrichment (6-mer frequency, TF over GST control); with ETV7 it was 1.11 fold enrichment (6-mer frequency, TF over GST control); with ELF5 it was 1.13 fold enrichment (6-mer frequency, TF over GST control). For the same sequence, the binding signal with ETV3 was 1.29 fold enrichment (6-mer frequency, TF over GST control); with ETV6 it was 1.15 fold enrichment (6-mer frequency, TF over GST control).
